# FECH inh: blocks human mitochondrial ferrochelatase activity; actives 3.3% (n = 20,000); AID 1671448; P22830; calls only at 10 µM (by protocol); purified FECH, Ni-mesoporphyrin absorbance 550 nm;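 active = enzyme reaction rate more than 3 SD below the solvent-only control wells on the same plate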;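 note: lower slope than DMSO wells means FECH inhibition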
# Target sequence (P22830 whole entry, looked up): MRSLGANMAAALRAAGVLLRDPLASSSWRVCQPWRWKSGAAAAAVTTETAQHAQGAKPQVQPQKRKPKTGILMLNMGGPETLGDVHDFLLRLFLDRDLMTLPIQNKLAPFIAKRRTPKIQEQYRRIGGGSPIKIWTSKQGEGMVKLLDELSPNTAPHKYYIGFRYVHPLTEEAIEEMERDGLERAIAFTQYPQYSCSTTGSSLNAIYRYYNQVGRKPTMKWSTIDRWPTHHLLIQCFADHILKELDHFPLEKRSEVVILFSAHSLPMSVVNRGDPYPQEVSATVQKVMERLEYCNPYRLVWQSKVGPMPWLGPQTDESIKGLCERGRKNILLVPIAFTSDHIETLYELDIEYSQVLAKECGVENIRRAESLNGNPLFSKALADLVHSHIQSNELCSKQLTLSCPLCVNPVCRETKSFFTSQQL
# Calls only; i = inactive; + = active, no number. This excerpt belongs to a sample that is enriched for hits.
SMILES,FECH inh
COc1cccc(C(=O)Nc2cccc(OCc3cc(=O)n4cc(Cl)ccc4n3)c2)c1,i
Cc1cccc(NS(=O)(=O)c2cc(C(=O)N3CCCC3)cs2)c1C,+
Cc1ccc(NCc2nc3nc(C(C)C)cc(=O)n3[nH]2)cc1Cl,+
COCC(=O)NCC1CCN(Cc2cc(C)ccc2C)C1 (stereo not given),i
Cc1ncc(CN2CCCC2c2nc(-c3ccccc3)no2)[nH]1 (stereo not given),i
COc1ccc(C)cc1NC(=O)Cn1ccnc1-c1nccn1C,i
COc1cccc(C(=O)Nc2ccc(Nc3nc(C)cc(N4CCCC4)n3)cc2)c1,i
CC(C)OCCCNC(=O)c1ccc(CN2C(=O)CCn3nc(-c4ccccc4)cc32)cc1,i
O=C(NCc1ccccc1)C1CCN(c2ncnc3c2nc2n3CCCCC2)CC1,i
O=C(CN1CCC(c2ccccc2C(=O)O)C1)NCc1ccccn1 (stereo not given),i
C=CCOc1ccccc1CN1C[C@@H]2CNC[C@]2(C(=O)O)C1,i
O=C1c2cccnc2CN1C(CCn1cncn1)c1ccccc1 (stereo not given),i
Cc1ccccc1NC(=O)CC(=O)NCC1(c2ccccc2)CC1(C)C (stereo not given),i
O=C(Nc1nc2n(n1)C(c1ccc(Cl)cc1)C=C(c1ccccc1)N2)c1cccnc1 (stereo not given),+
O=C(CN1c2ccc(F)cc2-c2ccccc2S1(=O)=O)NCCN1CCOCC1,i
Cc1ccccc1OCC(=O)Nc1ccc(C)c(OCc2cc(=O)n3cccc(C)c3n2)c1,+
CN(C)c1ccc(NC(=O)c2nc3ccccc3n(C)c2=O)cc1,i
CCc1[nH]c2c(CNc3cc(N4CCOCC4)ncn3)cc(C)cc2c1C,i
CNC(=O)Cn1cc(NC(=O)c2cccc(CN3CC=CCC3)c2)cn1,i
CC(=O)Nc1cc(-c2nc(-c3ccc4c(c3)Sc3ccccc3C(=O)N4C)no2)ccc1C,i
Cc1noc(C)c1C(=O)N1CC[C@@H](c2ccc3ccccc3c2)[C@H](O)C1,i
O=c1cc(CNc2ccc(Br)cc2)nc2nc(NCc3ccccc3)[nH]n12,i
Cc1ccc(C)c(Nc2c(-c3ccc4c(c3)CCCC4)c(=O)c2=O)c1,+
NS(=O)(=O)c1ccc(CCNC(=O)C2CCN(c3nc4ccccc4n3Cc3ccc(F)cc3)CC2)cc1,i
O=C(CSCc1nc(-c2ccc(F)cc2)no1)NCc1ccco1,i
SMILES,FECH inh
Cc1ccc(C(=O)N(Cc2nc3nc(C)cc(C)n3n2)c2cccc(C)c2)cc1,+
CCCNCc1cc(=O)n2[nH]c(NCc3ccc(OC)cc3)nc2n1,+
CN1C(=O)C(CCC(=O)N2CCCOCC2)(Cc2ccccc2)c2ccccc21 (stereo not given),i
Cc1ccc(C2=CC(c3ccc(F)cc3)n3nc(NC(=O)c4ccc(F)cc4)nc3N2)cc1 (stereo not given),i
CCOc1ccc(N(Cc2nc3nc(C)cc(C)n3n2)C(=O)c2cccc(Cl)c2)cc1,i
Cc1cc(C)nc(N(C)CC2CC(=O)N(C3CCCC3)C2)n1 (stereo not given),i
Cn1ccc2c(-c3nccc(N4CCCC(O)C4)n3)ccnc21 (stereo not given),i
CCC(NC(=O)c1cc(-c2ccccc2O)n[nH]1)c1cc(C)ccn1 (stereo not given),i
CC(C)CN1CCN(Cc2ccoc2)C(CCO)C1 (stereo not given),i
COc1ccc(NCc2cc(=O)n3[nH]c(NCc4ccccc4)nc3n2)cc1,i
CCc1cccc(NC(=O)C2CCN(c3ccc(-c4cccs4)nn3)CC2)c1,i
Cc1ccc2c(C)c(C(=O)NCCc3nc(-c4ccccn4)no3)oc2c1,i
CCCC(=O)Nc1nc2n(n1)C(c1ccccc1Cl)C=C(c1ccc(Cl)cc1)N2 (stereo not given),+
CCc1c(C)nc2ncnn2c1Sc1ccc(NC(=O)c2cccc(C)c2)cc1,i
Cc1ccc(C)c(CN2CC(=O)N(Cc3cccc(C(F)(F)F)c3)c3ccccc3S2(=O)=O)c1,i
Cc1cccc(N(Cc2nc3nc(C)cc(C)n3n2)C(=O)C(C)C)c1,+
Cc1ccc(NC(=O)COc2ccccc2)cc1OCc1cc(=O)n2cccc(C)c2n1,+
Cc1cccc(CN2CCCN(CC(=O)Nc3cc(Cl)ccc3C)S2(=O)=O)c1,+
Cc1ccc(S(=O)(=O)N2CCC(n3c(-c4ccccc4)nc4cccnc43)CC2)c(C)c1,i
Cc1ccc(OCCS(=O)(=O)N2CCn3cncc3C2)cc1,i
COc1ccc(-c2cc(C(=O)Nc3ccccc3C)[nH]n2)cc1S(N)(=O)=O,i
CCOc1ccccc1OCCN(C)C(=O)c1cnccc1C,i
CCc1nc2nc(C)c(NC(=O)Nc3ccc(C)c(Cl)c3)c(=O)n2[nH]1,i
CC(O)CNc1nc(Nc2cccc(F)c2)c2cnn(-c3ccccc3)c2n1 (stereo not given),i
Cc1ccn2c(=O)cc(COc3cccc(NC(=O)c4cccc(Br)c4)c3)nc2c1,i
SMILES,FECH inh
CC(C)c1ccc(NC(=O)Cn2c(=O)c3cnc(-c4ccccc4)nc3n(C)c2=O)cc1,i
Cc1ccc(NC(C)(C(=O)NCC(C)(C)CO)c2ccccc2)cc1 (stereo not given),i
Cc1cc(C)n2nc(CN(C(=O)Cc3ccccc3)c3ccccc3)nc2n1,+
CCc1cc(Sc2ccc(NC(=O)c3ccccc3Br)cc2)n2ncnc2n1,i
O=C(NCc1ccccn1)C1(Oc2cccc3ncccc23)CCNCC1,i
NC1(C(=O)O)CCN(Cc2ccc(OCC(=O)N3CCCCC3)cc2)C1 (stereo not given),i

# Bioassay records deposited in PubChem by Corson Lab, School of Medicine, Indiana University.
